Bioassay records from PubChem BioAssay.
Shown are actives, neighbours in structure and some others; about 1.4% of the full set was active somewhere.
AID504770 – E. coli YBA685 growth inhibition, screen for V. cholerae RctB inhibitors | E. coli YBA685 rctB-dependent plasmid, OD600 growth, 3 h; active compounds read low | z-score (test concentration not listed) | hit rate 0.27% among 130,000 | AID 504770; in the data active = z-score below about -2, passing the limit was not always enough
PV pol inh – inhibitors of poliovirus RNA polymerase binding and polymerization; P03300; poliovirus polymerase elongation, fluorescence polarization; active compounds read low; % elongation, % (compound at 16.7 µg/mL); hit rate 0.66% among 150,000; AID 588519; in the data active = % elongation below about 90%
Mtb MbtI inh – inhibitors of Mycobacterium tuberculosis siderophore enzyme MbtI; P9WFX0; purified MbtI enzyme, fluorescence intensity read-out; inhibition, % (test concentration not listed); hit rate 0.89% among 100,000; in the data active = inhibition mostly above about 56%, no sharp cut-off; inactive = mostly below about 77%
Mtb MenB inh – inhibitors of Mycobacterium tuberculosis MenB enzyme; P9WNP5; MenB enzyme assay, absorbance read-out; inhibition, % (concentration not given with the values); hit rate 0.43% among 100,000; AID 540299; in the data active = inhibition above about 21%, passing the limit was not always enough
Target sequence (P9WNP5 whole entry, looked up): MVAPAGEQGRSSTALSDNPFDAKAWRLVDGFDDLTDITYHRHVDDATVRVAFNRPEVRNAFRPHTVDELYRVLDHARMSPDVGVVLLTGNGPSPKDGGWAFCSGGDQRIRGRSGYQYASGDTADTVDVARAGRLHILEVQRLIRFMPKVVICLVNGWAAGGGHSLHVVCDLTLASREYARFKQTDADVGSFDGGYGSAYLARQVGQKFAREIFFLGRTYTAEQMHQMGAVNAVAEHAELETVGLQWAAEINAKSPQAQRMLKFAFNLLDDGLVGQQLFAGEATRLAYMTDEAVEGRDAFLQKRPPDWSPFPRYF
* = called active by the depositor; i = inactive; nt = not tested or not shown; ! = not active in a repeat.

SMILES	AID504770	PV pol inh	Mtb MbtI inh	Mtb MenB inh
O=c1cc(NCCc2ccccc2)c2ccccc2o1	2.35	103.0	21.6	33.2*
CC(=O)c1ccc(NC(=O)CSc2nnc(NC(=O)NC3CCCCC3)s2)cc1	nt	109.0	nt	nt
CCCn1c(=O)c2ccccc2n2c(SCC(=O)N3CCN(C(=O)OCC)CC3)nnc12	-0.45	98.0	24.9	-3.0
COc1cccc(N2CCN(C(=O)Cn3ncc4c5ccccc5n(C)c4c3=O)CC2)c1	nt	106.0	nt	nt
COc1cccc2c1CCN(Cc1cccc(C)c1)C2=O	0.2	102.0	-3.2	-7.7
CC(C)C(NC(=O)c1ccccc1)C(=O)O (stereo unspecified)	-0.65	100.0	-7.2	-19.4
O=C(CSc1ccccc1)N1c2ccccc2Sc2ccccc21	0.4	83.0*	-5.5	-13.9
Cc1sc(Nc2ccccc2)nc1-c1ccccc1	0.5	101.0	-2.1	-6.9
CN(C(=S)NCc1ccc2c(c1)OCO2)C1CCS(=O)(=O)C1 (stereo unspecified)	-0.6	88.0*	84.2*	-1.0
N#CC1(C#N)C2C=CC(C2)C1(C#N)C#N	-5.95*	103.0	11.9	-15.7
COCc1nnc(NC(=O)Cc2ccccc2)s1	-0.5	100.0	nt	-4.8
COc1ccc(/C=C/C(=O)NCc2ccncc2)cc1	1.2	102.0	33.3	4.1
CCCc1cc(SCC(=O)OC)n2c(nc3ccccc32)c1C#N	-0.65	99.0	5.2	-27.5
NC(=S)NCC1CCCO1 (stereo unspecified)	-0.3	97.0	89.2*	-15.2
COC(=O)c1ccc(Cl)c(-c2ccc(/C=N/n3cnnc3)o2)c1	0.65	103.0	15.7	-12.7
CC(O)c1nc2cc3ccccc3cc2[nH]1 (stereo unspecified)	1.45	102.0	89.2	34.4*
CCN(CC)c1ncnc2sc(C)c(C)c12	0.2	100.0	-0.2	nt
Cc1ccc2nc(SCc3nc4ccccc4c(=O)n3CC#N)[nH]c2c1	0.65	45.0	2.6	-26.2
CN(C)c1nc(N)c(C#N)c(CC#N)c1C#N	0.5	80.0*	6.0	16.1
COc1ccc(CNCc2cccc(OC)c2)cc1	-0.25	89.0*	4.8	0.3
O=C(CC1Sc2ncnn2C1=O)Nc1ccc(Br)cc1 (stereo unspecified)	1.65	nt	99.3*	nt
O=C(O)CCC(=O)c1cccs1	-0.3	82.0*	-4.3	nt
Cc1ccc(C(=O)CSc2nnc3[nH]c(=O)cc(C)n23)cc1	-0.5	nt	nt	nt
CC1(C)N=C(c2ccccc2)C(=S)N1C(=O)c1ccccc1	0	98.0	56.6*	-19.1
CSc1nc(-c2ccco2)nn1C(=O)c1ccccc1	1.1	103.0	19.5	-2.6
SMILES	AID504770	PV pol inh	Mtb MbtI inh	Mtb MenB inh
O=C(O)C1CSC2c3ccccc3C(=O)N12 (stereo unspecified)	0.05	101.0	-4.5	38.7*
CN1CCN(S(=O)(=O)c2ccccc2C(F)(F)F)CC1	-0.3	89.0*	3.8	-12.5
CCN(CC)C(=O)NC1CCCCCC1	-0.8	100.0	-11.8	-12.8
C(=Nc1ccccc1)c1ccc2c(c1)OCO2	0.6	nt	nt	nt
CCN1CN=C(Nc2nc(C)c3cc(C)ccc3n2)NC1	-0.8	101.0	9.1	-11.7
CCc1ccccc1N/C=C1/CCCCC1=O	-1.25	103.0	-12.6	-39.1
CN(C)CCOC(=O)COc1ccc(Cl)cc1	-0.3	99.0	-10.9	68.2*!
OC1CCC(Nc2ccnc3cc(Cl)ccc23)CC1 (stereo unspecified)	-0.95	99.0	45.9	-28.9
O=c1cc(-c2c(F)c(F)c(F)c(F)c2F)oc2ccccc12	-0.65	nt	nt	nt
CC1CCN(c2nc(-c3ccc(C(C)C)cc3)c(C#N)c(=O)[nH]2)CC1	0.2	99.0	-0.1	-38.2
S=c1c(Cl)c(Cl)cnn1Cc1ccccc1	0	67.0*	nt	-49.9
Oc1ccccc1C1OCC(C2CC=CCC2)CO1 (stereo unspecified)	1.6	104.0	-8.2	36.4*
Cn1c(COc2ccccc2)n[nH]c1=S	-0.5	102.0	64.8*!	-42.4
CC(C)Cn1cc(NC(=O)N2CCN(c3cccc(Cl)c3)CC2)c2ccccc2c1=O	nt	106.0	nt	nt
COC(=O)CSc1nc(C)cc(N2CCOCC2)n1	-0.8	104.0	4.5	-42.2
Cc1ccc(-c2cn3c4ccccc4nc3n2CCCN2CCCCC2)cc1	-0.85	90.0*	nt	-8.6
Cc1ccc2occ(CC(=O)N(Cc3ccccc3Cl)C3CCS(=O)(=O)C3)c2c1 (stereo unspecified)	nt	-14.0*	nt	nt
CCN1CCCc2cc(CN(C(=S)Nc3ccc(OC)cc3)C3CCCC3)ccc21	-0.7	101.0	-14.3	-29.2
CCCNC(=O)Nc1cn(CC(C)C)c(=O)c2ccccc12	-0.9	16.0*	120.0	1.3
Cc1cc(=O)[nH]c2[nH]n(-c3ccccc3)c(=O)c12	-0.8	103.0	nt	-2.5
CN1CC(=O)NC(=O)C1	-0.15	84.0*	31.6	-3.8
CCn1c(SCC(=O)Nc2ccc(C)c(C)c2)nnc1-c1nonc1NC(C)=O	nt	113.0	nt	nt
O=C(Oc1nsnc1N1CCOCC1)c1ccccc1	-1.25	47.0*	nt	-6.5
O=C1COc2ccc(-c3csc(=Nc4ccc(F)cc4)n3/N=C/c3ccc(O)c(O)c3)cc2N1	-0.15	83.0*	5.7	-60.3
CC1=CC(C)(C)N=C(Nc2nc(C)c3cc(C)cc(C)c3n2)N1	-0.9	76.0*	nt	-19.7
SMILES	AID504770	PV pol inh	Mtb MbtI inh	Mtb MenB inh
COc1cccc(CNC(=O)Nc2cn(CC(C)C)c(=O)c3ccccc23)c1	nt	31.0*	nt	nt
O=C(Cn1cnc2ccccc21)Nc1ccccc1	-1.2	102.0	-20.2	-16.2
Cc1ccc(S(=O)(=O)N2CCCN(C)CC2)cc1	-3.9*	101.0	-8.7	nt
CCN1C(=O)C2C=CC=CC2NC1=S (stereo unspecified)	-0.7	101.0	2.7	3.7
Cn1ccccc1=S	0.95	101.0	23.7	-12.4
Cc1ccc(N2C(=O)c3cccnc3C2Nc2ccc(S(=O)(=O)N3CCOCC3)cc2)cc1 (stereo unspecified)	-0.6	102.0	2.6	-5.0
c1ccc(Nc2nc3c(ccc4ccccc43)s2)cc1	-0.55	83.0*	nt	-19.3
Cc1cc(N)c(N)cc1C	-0.2	100.0	-6.7	-16.5
Cc1cc(C)cc(N/C(N)=N\c2nc(C)cc(C)n2)c1	-0.1	101.0	-2.4	8.6
Cc1nc(C)c(/C(O)=C/c2nc3cc(Cl)ccc3oc2=O)o1	1.35	102.0	3.1	6.2
Cc1ccc(C(=O)NCC2CCCO2)cc1 (stereo unspecified)	0.7	102.0	5.0	8.2
CSc1ccccc1NC(=O)C1Cc2ccccc2O1 (stereo unspecified)	-0.3	108.0	-7.2	4.2
CN1CCC2(CC1)N1CC3(C)CN2CC(C)(C1)C3O (stereo unspecified)	-0.05	101.0	-20.8	11.5
Clc1nccc2nc(N3CCCC3)ncc12	-0.25	101.0	-2.7	-6.8
Cc1cc(SCC(=O)Nc2ccccc2)c2ccccc2n1	-0.05	89.0*	nt	-31.0
O=c1sn(-c2ccc(F)c(Cl)c2)c(=O)n1C1Cc2ccccc2C1	-3.3*	95.0	83.2*	9.1
Cn1c(SCC(=O)Nc2ccc3c(c2)OCO3)nc2c([nH]c3ccccc32)c1=O	1.6	nt	nt	nt
